Unmarked numbers belong to inactive results. The source made the active and inactive calls. No stated cut-off is given here; in the data, active means fold change permeability below about 0.7 or above about 1.3; inactive means in between.

A short description of this test: compounds altering in vitro BBB leakiness – cell-based, FITC-avidin fluorescence, HTS, primary screen (AID 1963498). Further: test concentration not given here. As to conditions: brain endothelial barrier, actives lie on both sides.
With `Cc1cccc(-c2[nH]ncc2-c2ccc3ncccc3n2)n1`, the fold change permeability was 0.7 (active).
Then `CCCC(CCC)C(=O)O`, with 1.1; and `CN(C)C(=O)Nc1cccc(-c2ccc(N(C)C)cc2)c1`, with 1.1; and `O=P(O)(O)C(Cl)(Cl)P(=O)(O)O`, with 1.1.
Take `CNc1cc(NS(=O)(=O)c2ccc(N)cc2)nc(NC)n1`: the fold change permeability was 0.7 (active).
Then `NC1(C(=O)O)CCCCC1`, with 1; and `CCCCNc1cc(C(=O)O)cc(S(N)(=O)=O)c1Oc1ccccc1`, with 1; and `C=CCN1CCc2cc(O)c(O)cc2C(c2ccccc2)C1` (stereo not drawn), with 0.7 (active).
To `CN(C)C/C=C(/c1ccc(Br)cc1)c1cccnc1` belongs 1.7 (active); to `Nc1c(S(=O)(=O)O)cc(Nc2ccc(Nc3nc(Cl)nc(Nc4cccc(S(=O)(=O)O)c4)n3)c(S(=O)(=O)O)c2)c2c1C(=O)c1ccccc1C2=O`, 0.7 (active).
To `C=Cc1c(C)c2cc3[nH]c(cc4nc(cc5nc(cc1[nH]2)C(C)=C5CCC(=O)O)C(CCC(=O)O)=C4C)c(C)c3C=C` belongs 1; to `N[C@@H](Cn1ccc(=O)c(O)c1)C(=O)O`, 1.8 (active).
Regarding `c1ccc(-c2ccccn2)nc1`, the fold change permeability is 1.
To `COc1cc2nc(N(C)CCCNC(=O)C3CCCO3)nc(N)c2cc1OC` (stereo not drawn) belongs 1; to `NC[C@@H]1O[C@H](C23CC4CC(CC(C4)C2)C3)Cc2c1ccc(O)c2O`, 1.1.
For `CN(C)CCC(c1ccc(Cl)cc1)c1ccccn1` (stereo not drawn), the fold change permeability is 1.1.
Then `CCN(CC)C(=S)SSC(=S)N(CC)CC`, with 1.7 (active); and `Cc1ccc(C(=O)Nc2ccc(S(=O)(=O)O)c3cc(S(=O)(=O)O)cc(S(=O)(=O)O)c23)cc1NC(=O)c1cccc(NC(=O)Nc2cccc(C(=O)Nc3cc(C(=O)Nc4ccc(S(=O)(=O)O)c5cc(S(=O)(=O)O)cc(S(=O)(=O)O)c45)ccc3C)c2)c1`, with 1.3 (active).

The record behind these values is PubChem BioAssay.
